Rce1 inh: inhibitors of yeast Ras-converting enzyme; yeast membranes, quenched prenylated peptide cleavage fluorescence; Q03530; actives 0.27% (n = 290,000); calls only;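 active = fall in fluorescence gain of 50% or more versus controls, with final raw signal at or below 3038400; inconclusive = same 50% fall but final raw signal above 3038400; inactive = fall in fluorescence gain under 50%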;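 note: plate controls were neutral control wells for no effect and wells lacking membranes for full effect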
CHT PAM: human CHT allosteric activation. AID 488977. Q9GZV3. CHT-expressing cells, membrane potential dye, choline EC20; active compounds read high; LV-AA mutant CHT in HEK293 cells. actives 0.49% (n = 310,000). B-score at 10 µM;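 active = initial fluorescence not abnormally high and integrated response B-score, plate-corrected, over 3 SD above library mean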
Kir21 inh: inhibitors of mouse Kir2.1 inward-rectifier potassium channel | P35561 | HEK293-Kir2.1, FluxOR thallium flux fluorescence; active compounds read low | B-score at 10 µM | actives 0.85% (n = 310,000) | AID 1672;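 active = fluorescence ratio B-score at or below minus 3 SD of library scores, with starting-brightness B-score within 2 SD, cut at about -4.2 in these data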;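 note: channel flux triggered by added potassium and thallium sulfate stimulus; B-score of peak minus minimum fluorescence over baseline after thallium stimulus; more negative B-score means stronger Kir2.1 block with less thallium influx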
TMEM16A act: mouse TMEM16A channel activation, primary screen; Q8BHY3; B-score at 10 µM; AID 623877; actives 0.3% (n = 340,000); HEK293 TMEM16A/YFP-H148Q/I152L, iodide quench fluorescence; active compounds read low;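 active = fluorescence-ratio B-score plate-corrected deviation score at least 3 library SD below zero, with starting fluorescence score within 5 deviations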;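 note: channel opened by trigger with iodide after compound preincubation; score built on the fluorescence ratio of max minus min over baseline; more negative score means more quench and so TMEM16A activation or potentiation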
Target sequence (Q8BHY3 whole entry, looked up): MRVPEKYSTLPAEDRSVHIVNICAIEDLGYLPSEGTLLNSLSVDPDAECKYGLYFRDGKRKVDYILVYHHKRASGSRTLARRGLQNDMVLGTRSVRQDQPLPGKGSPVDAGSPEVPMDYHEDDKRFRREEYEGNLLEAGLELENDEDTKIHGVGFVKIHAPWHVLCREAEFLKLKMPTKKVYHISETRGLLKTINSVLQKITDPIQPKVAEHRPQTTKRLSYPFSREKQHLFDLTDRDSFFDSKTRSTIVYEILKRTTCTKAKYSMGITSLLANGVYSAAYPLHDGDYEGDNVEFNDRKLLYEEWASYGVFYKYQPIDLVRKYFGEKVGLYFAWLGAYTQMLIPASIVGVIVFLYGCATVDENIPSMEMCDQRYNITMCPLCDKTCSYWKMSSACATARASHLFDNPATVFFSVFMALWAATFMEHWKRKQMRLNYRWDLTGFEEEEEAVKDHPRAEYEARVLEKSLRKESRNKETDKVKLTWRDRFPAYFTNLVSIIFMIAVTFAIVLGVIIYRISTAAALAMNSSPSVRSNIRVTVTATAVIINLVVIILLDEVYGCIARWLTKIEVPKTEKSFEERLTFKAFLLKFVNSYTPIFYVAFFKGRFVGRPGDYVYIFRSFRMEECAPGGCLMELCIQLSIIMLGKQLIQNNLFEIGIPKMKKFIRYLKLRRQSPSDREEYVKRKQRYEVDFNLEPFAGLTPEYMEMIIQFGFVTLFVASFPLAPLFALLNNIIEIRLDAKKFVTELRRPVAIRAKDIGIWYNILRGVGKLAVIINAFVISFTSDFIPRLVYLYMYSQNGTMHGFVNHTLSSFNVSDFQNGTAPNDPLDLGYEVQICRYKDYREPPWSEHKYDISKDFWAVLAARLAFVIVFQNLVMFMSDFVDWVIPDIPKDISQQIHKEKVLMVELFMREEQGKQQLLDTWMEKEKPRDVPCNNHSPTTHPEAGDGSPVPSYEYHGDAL
TMEM16A inh: inhibitors of mouse TMEM16A calcium-activated chloride channel; HEK293 TMEM16A/YFP iodide influx fluorescence, ionomycin; normalized B-score (activity score, 25-100; higher = stronger inhibition) at 10 µM; actives 1.2% (n = 310,000); AID 588511;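 active = ratio plate-corrected score three or more library SD toward inhibition, starting fluorescence score within five deviations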;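 note: score derived from kinetic fluorescence span divided by baseline fluorescence per well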
CHT inh: inhibitors of human choline transporter CHT | CHT-expressing cells, membrane potential dye, choline response; active compounds read low | B-score at 10 µM | actives 0.86% (n = 310,000);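 active = B-score over 3 SD under the library average, and starting fluorescence ratio not unusually high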;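 note: choline stimulus applied at its EC90 after an EC20 pre-addition; B-score computed on integrated fluorescence ratio after choline addition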
CHT activ conf: human CHT activation, confirmatory screen; shares compounds with CHT PAM; CHT-expressing cells, membrane potential dye fluorescence (FDSS); % of choline EC20–EC90 response window; HEK293 expressing CHT LV-AA mutant; choline added at its EC20; activation, % at 10 µM; actives 91% (n = 2,500); AID 504833;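 active = primary screen active, with duplicate mean activation above negative control mean plus 3 SD, cut at about 11% in these data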
HEK293 MP dye: CHT activator counter-screen hit in parental HEK293 cells. membrane potential dye fluorescence (FDSS); measured after EC20 choline addition. ratio readout change at 10 µM, hits read low. shares compounds with CHT PAM. AID 623908. actives 62% (n = 2,500);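 active = duplicate-averaged ratio beyond 3 SD from buffer wells, up or down, though filed actives are nearly all decreases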
An asterisk follows results filed as active; i = inactive; ? = inconclusive; · = no result shown. Compounds with a hit are over-represented: about 3.2% of the library has one in this group of screens.

SMILES	Rce1 inh	CHT PAM	Kir21 inh	TMEM16A act	TMEM16A inh	CHT inh	CHT activ conf	HEK293 MP dye
O=C1N=C(O)CN1/N=C/c1ccc(-c2ccc([N+](=O)[O-])cc2)o1	i	7.6*	-0.52	i	i	i	32*	-32*
COc1cc2c(cc1OC)C(C)=NCC2	i	14*	1.2	i	i	i	60*	-68*
CCCn1c2ccccc2c2nnc(SCC(=O)Nc3cc(C)on3)nc21	i	i	1.5	i	i	i	·	·
COc1ccc(-c2nn(-c3ccccc3)cc2C(=O)N2CCOCC2)cc1	i	i	-0.1	i	i	i	·	·
Cc1ccc2c(COC(=O)CC3Sc4ccccc4NC3=O)cc(=O)oc2c1C (configuration not stated)	i	i	1.3	i	i	i	·	·
COc1ccc(OC)c(CCNC(=O)CCCc2nnc3n(C)c(=O)c4sccc4n23)c1	i	i	2.4	i	i	i	·	·
N#C/C(=C\c1c(N2CCCCC2)nc2ccccn2c1=O)C(=O)NC1CCS(=O)(=O)C1 (configuration not stated)	i	13*	-0.33	i	i	i	0	-62*
COc1cccc(C(c2nnnn2CCc2ccccc2)N2CCN(c3ccccc3)CC2)c1OC (configuration not stated)	i	6.8*	0.11	i	i	i	21*	i
Cc1cc(C)nc(NC(=O)C(c2ccccc2)c2ccccc2)c1	i	6.9*	-3.4	i	i	i	40*	-35*
Cc1ccccc1-n1nc(C)c2cc(C(=O)N3CCN(S(=O)(=O)c4ccc(Cl)cc4)CC3)sc21	i	i	0.47	i	i	i	·	·
Cc1noc(C)c1CSc1nnc(-c2ccccc2)n1N	i	i	-0.74	i	i	i	·	·
CNC(=O)c1sc(N2N=C3/C(=C\c4ccccc4)CCCC3C2c2ccccc2)nc1C (configuration not stated)	·	·	·	i	·	·	·	·
COc1cc(OC)cc(C2=NCCN2)c1	i	i	0.25	i	i	i	35*	-43*
C/C(=N\N=C(N)N)c1cccc([N+](=O)[O-])c1	i	6.4*	-0.15	i	i	i	27*	-57*
CC[n+]1c(/C=C/c2cc([N+](=O)[O-])ccc2O)ccc2ccccc21	i	i	1.1	i	i	i	17*	-52*
CCOC(=O)C1=C(c2ccccc2)NC(=O)NC1c1ccc(O)c(Cl)c1 (configuration not stated)	i	30*	-7.8*	-11*	i	i	198*	i
Nc1ccc(N2CCCCC2)cc1N1CCCCC1	i	7.9*	0.74	i	i	i	49*	-32*
Cc1cccc2c1-c1sc(C(=O)Nc3nccs3)cc1CO2	i	i	0.29	i	i	i	·	·
CC(C)NC(=O)c1ccc(NC(=O)CC2SC(N3CCCC3)=NC2=O)cc1 (configuration not stated)	·	·	·	i	·	·	·	·
CCN1CCN(c2nc3c(c(=O)[nH]c(=O)n3C)n2CCCSc2ncccn2)CC1	i	7.5*	-0.39	i	i	i	50*	-55*
O=C(COC(=O)c1cc([N+](=O)[O-])ccc1N1CCOCC1)NCc1ccc(Cl)cc1Cl	i	i	-2	i	i	i	·	·
C=CCN1C(c2ccc(OCC)cc2)=CS/C1=C(\C#N)c1nnc2n1CCCCC2	·	9.2*	-0.7	i	i	i	26*	i
O=C(N/N=C/c1ccncc1)c1cccc([N+](=O)[O-])c1	i	i	-1.5	·	i	i	49*	-51*
O=C(NC1CCCN(Cc2ccc(Cl)cc2)C1)c1cnc2ccccn2c1=O (configuration not stated)	i	i	0.86	i	i	i	·	·
O=C(Nc1ccc(Cl)c(Cl)c1)N1CCSCC1	i	i	0.1	i	i	i	·	·
SMILES	Rce1 inh	CHT PAM	Kir21 inh	TMEM16A act	TMEM16A inh	CHT inh	CHT activ conf	HEK293 MP dye
CCCCn1nnnc1SCC(=O)c1cc(Cl)ccc1OC	i	i	0.28	i	i	i	·	·
O=C1C[C@@H]2c3c(cccc3CN1Cc1ccc(F)cc1)C[C@@H](O)[C@H]2O	·	·	·	i	·	·	·	·
COc1ccc(NC(=O)C23CC4CC(CC(Cl)(C4)C2)C3)cc1S(=O)(=O)N1CCOCC1	·	·	·	i	·	·	·	·
CC(C)(C)c1ccccc1NC(=O)c1c(O)c2cccc3c2n(c1=O)CC3	i	i	-0.51	·	i	i	·	·
CC1CCCC(N2CCN(S(=O)(=O)c3ccccc3)CC2)C1 (configuration not stated)	i	i	-1.2	i	i	i	·	·
N=c1c(C(=O)NC2CCCC2)cc2c(=O)n3ccccc3nc2n1C1CCCCC1	i	i	0.87	i	i	i	48*	-35*
Cc1ccc(S(=O)(=O)Nc2cc(C(F)(F)F)ccc2N2CCOCC2)cc1	i	i	-0.01	i	i	i	·	·
COc1ccc(-c2[nH]ncc2CN2CCSCC2)c(OC)c1	i	i	0	i	i	i	·	·
Cc1ccccc1OCC(=O)Nc1ccccc1N1CCC(C)CC1	i	i	0.17	i	i	i	·	·
CCN1CCN(Cc2cc(=O)oc3cc(C)cc(C)c23)CC1	i	7.1*	0.16	i	i	i	40*	-42*
CC(C)CSc1nsc(N)n1	i	i	-0.59	i	i	i	27*	i
CCCCN(CCCC)CC(O)COc1ccccc1C(=O)Nc1ccccc1 (configuration not stated)	i	7.1*	-0.96	i	i	i	0	i
CC(=O)N1c2c(cc(Br)cc2S(=O)(=O)NCc2cccnc2)CC1C (configuration not stated)	i	i	0.85	i	i	i	·	·
S=C(NCc1ccc(Cl)cc1)Nc1ccc(Cl)cc1Cl	i	i	-0.25	i	i	i	·	·

Assay outcomes deposited in PubChem BioAssay by several laboratories.
